Reference: PubChem BioAssay (NCI)
Compounds without any hit were thinned out: in the full panel of roughly 83,000, 20% have a hit.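 Single-dose data. Exposure time 48 hours. Values below 10 considered active.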 The source made the active and inactive calls.

What was measured:
Assay in all cases: NCI-60 one-dose screen, 48 h (100 = growth as untreated, 0 = no growth, -100 = all killed)
HCT-15 colon = conditions: 10 µM unless noted
SNB-75 CNS = conditions: 10 µM unless noted
SNB-19 CNS = conditions: 10 µM unless noted
U251 CNS = conditions: 10 µM unless noted
PC-3 prostate = conditions: 10 µM unless noted
SK-MEL-5 melanoma = conditions: 10 µM unless noted
UACC-62 melanoma = conditions: 10 µM unless noted
LOX IMVI melanoma = conditions: 10 µM
SK-MEL-28 melanoma = conditions: 10 µM unless noted
SK-MEL-2 melanoma = conditions: 10 µM unless noted
EKVX NSCLC = conditions: 10 µM unless noted
SN12C renal = conditions: 10 µM unless noted
UO-31 renal = conditions: 10 µM unless noted
TK-10 renal = conditions: 10 µM unless noted
A498 renal = conditions: 10 µM unless noted
CCRF-CEM leukemia = conditions: 10 µM unless noted
MOLT-4 leukemia = conditions: 10 µM unless noted
CAKI-1 renal = conditions: 10 µM unless noted
ACHN renal = conditions: 10 µM unless noted
HT29 colon = conditions: 10 µM unless noted

Measured: growth

O=C(Nc1ccc(Cl)c(Cl)c1)Nc1ccccc1O
inactive: HCT-15 colon 78.5% | SNB-75 CNS 67% | SNB-19 CNS 85.8% | U251 CNS 85.7% | PC-3 prostate 38.1% | SK-MEL-5 melanoma 74.5% | UACC-62 melanoma 42.8% | LOX IMVI melanoma 70.4% | SK-MEL-28 melanoma 107% | SK-MEL-2 melanoma 77% | EKVX NSCLC 80.4% | SN12C renal 76.4% | UO-31 renal 55.8% | TK-10 renal 116% | A498 renal 106% | CCRF-CEM leukemia 37.1% | MOLT-4 leukemia 61.1%

CCN(CC)CCNc1ccc([N+](=O)[O-])c2sc3ccccc3c(=O)c12
inactive: HCT-15 colon 23% | SNB-75 CNS 34.8% | SNB-19 CNS 34.8% | U251 CNS 22.8% | PC-3 prostate 27.3% | UACC-62 melanoma 35.7% | LOX IMVI melanoma 19.4% | SK-MEL-28 melanoma 35.4% | SK-MEL-2 melanoma 21.6% | EKVX NSCLC 23.1% | TK-10 renal 63.7% | A498 renal 43.7% | CCRF-CEM leukemia 38% | MOLT-4 leukemia 12.1%
active: UO-31 renal -10% | CAKI-1 renal -0.017%

Nc1nc(-c2ccccc2)nc(N)c1N=O
inactive: HCT-15 colon 53.6% | SNB-75 CNS 44.8% | SNB-19 CNS 88.7% | U251 CNS 52.4% | PC-3 prostate 79.9% | SK-MEL-5 melanoma 100% | LOX IMVI melanoma 66.7% | SK-MEL-28 melanoma 75.3% | SK-MEL-2 melanoma 88% | EKVX NSCLC 89.1% | SN12C renal 74% | UO-31 renal 45.8% | TK-10 renal 51.6% | ACHN renal 58.9% | CAKI-1 renal 32.4% | A498 renal 112% | CCRF-CEM leukemia 34.8% | MOLT-4 leukemia 58.1%

CC1(O)CCCCCC1
inactive: HCT-15 colon 102% | SNB-75 CNS 86.3% | SNB-19 CNS 97.6% | U251 CNS 101% | PC-3 prostate 103% | SK-MEL-5 melanoma 101% | UACC-62 melanoma 100% | LOX IMVI melanoma 94.2% | SK-MEL-28 melanoma 106% | SK-MEL-2 melanoma 105% | SN12C renal 99.9% | UO-31 renal 82.6% | TK-10 renal 99.5% | CAKI-1 renal 101% | A498 renal 75.3% | CCRF-CEM leukemia 92.7% | MOLT-4 leukemia 92.8%

CCCCCCC1N=C(N)N=C(N)N1c1cccc(Cl)c1 (centres undefined)
inactive: HCT-15 colon 84.2% | HT29 colon 17.9% | SNB-19 CNS 26.9% | PC-3 prostate 29.3% | SK-MEL-5 melanoma 28.3% | LOX IMVI melanoma 17.1% | SK-MEL-28 melanoma 40% | SK-MEL-2 melanoma 82.9% | SN12C renal 26.8% | UO-31 renal 93.4% | TK-10 renal 67.6% | ACHN renal 53.9% | CAKI-1 renal 100% | A498 renal 83% | CCRF-CEM leukemia 28.7% | MOLT-4 leukemia 25.4%

CCCOS(=O)(=O)c1ccccc1
active: CCRF-CEM leukemia 6.52%
inactive: HCT-15 colon 102% | HT29 colon 110% | U251 CNS 106% | PC-3 prostate 92.1% | SK-MEL-5 melanoma 112% | UACC-62 melanoma 102% | LOX IMVI melanoma 103% | SK-MEL-28 melanoma 122% | SK-MEL-2 melanoma 114% | EKVX NSCLC 110% | UO-31 renal 83.3% | TK-10 renal 102% | ACHN renal 102% | CAKI-1 renal 91.8% | A498 renal 100% | MOLT-4 leukemia 107%

CCC(C)(O)Cc1ccc(Cl)cc1 (centres undefined)
inactive: HCT-15 colon 103% | HT29 colon 103% | U251 CNS 101% | PC-3 prostate 94.5% | UACC-62 melanoma 101% | LOX IMVI melanoma 103% | SK-MEL-28 melanoma 112% | EKVX NSCLC 111% | SN12C renal 103% | UO-31 renal 94.2% | ACHN renal 111% | CAKI-1 renal 101% | A498 renal 89.5% | CCRF-CEM leukemia 105% | MOLT-4 leukemia 98.4%

OC(c1cc(-c2ccc(Cl)cc2)nc2c(Cl)cccc12)C1CCCCN1 (centres undefined)
active: HCT-15 colon -58.1% | SNB-75 CNS -81.2% | SNB-19 CNS -69.9% | U251 CNS -89% | PC-3 prostate -94.4% | SK-MEL-5 melanoma -0.885% | UACC-62 melanoma -75.9% | LOX IMVI melanoma -76.6% | SK-MEL-28 melanoma -94.6% | SK-MEL-2 melanoma -91% | EKVX NSCLC -32.9% | SN12C renal -70.3% | UO-31 renal -74.5% | ACHN renal -65.3% | CAKI-1 renal -72.5% | A498 renal 9.48% | CCRF-CEM leukemia -59.1% | MOLT-4 leukemia -57.5%

CCc1cccc(CC)c1N1C(=O)C=CC1=O
active: MOLT-4 leukemia -10%
inactive: HCT-15 colon 104% | HT29 colon 113% | SNB-19 CNS 105% | PC-3 prostate 110% | SK-MEL-5 melanoma 98.1% | LOX IMVI melanoma 106% | SK-MEL-28 melanoma 119% | SK-MEL-2 melanoma 107% | EKVX NSCLC 113% | SN12C renal 129% | UO-31 renal 90.3% | TK-10 renal 104% | ACHN renal 102% | A498 renal 100% | CCRF-CEM leukemia 17%

Nc1nc2ncc(CNc3ccc(C(=O)NC(CCC(=O)NC(CCC(=O)NC(CCC(=O)NC(CCC(=O)NC(CCC(=O)O)C(=O)O)C(=O)O)C(=O)O)C(=O)O)C(=O)O)cc3)nc2c(=O)[nH]1 (centres undefined)
inactive: HCT-15 colon 103% | HT29 colon 107% | U251 CNS 110% | PC-3 prostate 100% | SK-MEL-5 melanoma 94.7% | UACC-62 melanoma 94.5% | LOX IMVI melanoma 100% | SK-MEL-28 melanoma 110% | SK-MEL-2 melanoma 118% | EKVX NSCLC 95.9% | SN12C renal 101% | TK-10 renal 119% | ACHN renal 110% | CAKI-1 renal 89.7% | A498 renal 116% | CCRF-CEM leukemia 102% | MOLT-4 leukemia 107%

O=C(Cc1nc2cc(Cl)c(Cl)cc2nc1CC(=O)c1ccccc1)c1ccccc1
inactive: HCT-15 colon 69.6% | HT29 colon 65.3% | U251 CNS 86.6% | PC-3 prostate 59.4% | SK-MEL-5 melanoma 90.3% | UACC-62 melanoma 56.9% | LOX IMVI melanoma 62.2% | SK-MEL-28 melanoma 91.1% | SK-MEL-2 melanoma 90.2% | EKVX NSCLC 51.4% | SN12C renal 75.4% | TK-10 renal 119% | ACHN renal 59.2% | CAKI-1 renal 68.6% | A498 renal 125% | CCRF-CEM leukemia 27.1% | MOLT-4 leukemia 28.9%

CN=C(N)N/N=C(\c1ccccc1)c1ccc(Br)cc1
inactive: HCT-15 colon 12.4% | SNB-19 CNS 62.2% | PC-3 prostate 12.6% | UACC-62 melanoma 33.8% | SK-MEL-28 melanoma 48% | SN12C renal 16.2% | TK-10 renal 21.6% | ACHN renal 21.5%
active: SNB-75 CNS 9.3% | U251 CNS -9.13% | SK-MEL-5 melanoma -36.7% | LOX IMVI melanoma 0.411% | UO-31 renal 0.0982% | CAKI-1 renal 0.888% | A498 renal -19.2% | CCRF-CEM leukemia 2.24% | MOLT-4 leukemia -14%

Nc1cc(-c2ccccc2)ccc1O
inactive: HCT-15 colon 93.3% | SNB-75 CNS 105% | SNB-19 CNS 98.5% | U251 CNS 101% | SK-MEL-5 melanoma 118% | UACC-62 melanoma 88% | LOX IMVI melanoma 90% | SK-MEL-28 melanoma 93.3% | SK-MEL-2 melanoma 120% | EKVX NSCLC 96.4% | SN12C renal 104% | TK-10 renal 127% | ACHN renal 104% | A498 renal 93% | CCRF-CEM leukemia 37.2% | MOLT-4 leukemia 25.1%

CC(/C=N/NC(N)=S)Cc1ccc(C(C)C)cc1 (centres undefined)
inactive: HCT-15 colon 80.2% | SNB-75 CNS 71.4% | U251 CNS 88.7% | PC-3 prostate 73.5% | UACC-62 melanoma 54.5% | LOX IMVI melanoma 79.5% | SK-MEL-28 melanoma 82.4% | SK-MEL-2 melanoma 54.4% | EKVX NSCLC 80.5% | SN12C renal 69.8% | UO-31 renal 45% | TK-10 renal 99.6% | ACHN renal 103% | CAKI-1 renal 58.7% | A498 renal 51% | CCRF-CEM leukemia 65.9% | MOLT-4 leukemia 67.7%

O=C(/C(Cl)=N/O)c1ccc(-c2ccccc2)cc1
inactive: HCT-15 colon 94.5% | SNB-75 CNS 113% | SNB-19 CNS 105% | U251 CNS 96.1% | SK-MEL-5 melanoma 98.7% | UACC-62 melanoma 97.9% | SK-MEL-28 melanoma 110% | SK-MEL-2 melanoma 110% | SN12C renal 103% | UO-31 renal 57.9% | ACHN renal 86.8% | CAKI-1 renal 91.1% | A498 renal 123% | MOLT-4 leukemia 83.3%
active: LOX IMVI melanoma -41.5% | CCRF-CEM leukemia 8.56%

O=C1c2ccccc2Cc2cccc(Cl)c21
inactive: HCT-15 colon 97.4% | SNB-75 CNS 117% | SNB-19 CNS 100% | PC-3 prostate 92.9% | SK-MEL-5 melanoma 96.2% | UACC-62 melanoma 98.9% | LOX IMVI melanoma 93.9% | SK-MEL-28 melanoma 101% | SK-MEL-2 melanoma 87.5% | EKVX NSCLC 104% | SN12C renal 97.3% | UO-31 renal 82.9% | TK-10 renal 89.6% | ACHN renal 98.9% | CAKI-1 renal 99.1% | A498 renal 64.3% | CCRF-CEM leukemia 98.8% | MOLT-4 leukemia 39.6%

NC(=S)N/N=C\c1nccc2c(C(F)(F)F)cccc12
active: U251 CNS 5.79% | SK-MEL-5 melanoma -41.5% | UACC-62 melanoma -3.16% | LOX IMVI melanoma 4.01% | SK-MEL-2 melanoma -7.77% | EKVX NSCLC 1.87% | UO-31 renal -35.2% | ACHN renal 6.72% | CAKI-1 renal -2.51% | CCRF-CEM leukemia -9.85% | MOLT-4 leukemia -40.2%
inactive: HT29 colon 18.5% | SNB-75 CNS 11.6% | SNB-19 CNS 30.6% | PC-3 prostate 18.6% | SK-MEL-28 melanoma 26.6% | SN12C renal 17.2% | TK-10 renal 17%

S=c1[nH]c2cc(Cl)ccc2s1
inactive: HCT-15 colon 109% | SNB-75 CNS 92.3% | U251 CNS 101% | PC-3 prostate 94.1% | SK-MEL-5 melanoma 95.7% | UACC-62 melanoma 88.4% | LOX IMVI melanoma 97.6% | SK-MEL-28 melanoma 110% | SK-MEL-2 melanoma 100% | SN12C renal 96.6% | UO-31 renal 66% | TK-10 renal 97.6% | ACHN renal 95.2% | CAKI-1 renal 92.3% | A498 renal 132% | MOLT-4 leukemia 108%
active: CCRF-CEM leukemia -43.5%

O=[N+]([O-])c1ccc([I+]c2ccccc2)cc1
inactive: HCT-15 colon 62.1% | PC-3 prostate 62.3% | ACHN renal 64.2% | CAKI-1 renal 23.1% | A498 renal 39.6% | MOLT-4 leukemia 22.9%
active: SNB-19 CNS -70.9% | U251 CNS -97.1% | SK-MEL-5 melanoma -29.5% | UACC-62 melanoma -17.6% | LOX IMVI melanoma -81.9% | SK-MEL-28 melanoma -76.8% | SK-MEL-2 melanoma -17.9% | EKVX NSCLC -62.4% | SN12C renal -56.2% | TK-10 renal 3.24%
